Measured values from PubChem BioAssay (Tox21).
“And” between values parts separate entries of the source, which are not always exact repeats. Equal values may be shown once. Inconclusive results are not listed. The source made the active and inactive calls. Calls follow the shape of the dose curve; as a rule, active = well fitted curve in the direction sought with a large enough effect in the repeat runs; inconclusive = weak or mixed curves; inactive = no such curve, though single readings can be large; an effect the other way counts as inactive or inconclusive.

Legend:
[1] = Caspase-3/7 induction in HepG2 cells by small molecules, qHTS assay (AID 1346978); also: nearly all actives have a fitted effect of over 15% in size
In short: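 Caspase-3/7 induction was measured by Caspase-Glo 3/7 luminescence (30 min, room temperature) after a 17 hr compound exposure of wild-type HepG2 cells seeded at 2,000 per well and pre-incubated 5 hr.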

[2] = Caspase-3/7 induction in CHO-K1 cells by small molecules, qHTS cell viability counter screen (AID 1346979); also: nearly all actives have a fitted effect of over 35% in size; also: potency is read from the fitted curve at half-maximal effect
In short: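 CellTiter-Fluor viability check, qHTS format: wild-type CHO-K1, 16hr compound treatment, 1hr reagent incubation, fluorescence read.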

[3] = Caspase-3/7 induction in CHO-K1 cells by small molecules, qHTS assay (AID 1346980); also: nearly all actives have a fitted effect of over 15% in size
In short: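 Luminescent Caspase-Glo 3/7 read (30min, room temperature) quantified apoptosis induction. Cells were wild-type CHO-K1, treated with compound for 17hr at 37 C and 5% CO2.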

[4] = Caspase-3/7 induction in HepG2 cells by small molecules, qHTS cell viability counter screen (AID 1346981); also: series mostly up to about 92 µM; nearly all actives have a fitted effect of over 30% in size
In short: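 After a 5-hr attachment period at 37 C and 5% CO2, wild-type HepG2 cells received compounds in DMSO. Sixteen hours later CellTiter-Fluor was dispensed and the fluorescent signal quantified after a further hour.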

[5] = target: Nuclear receptor subfamily 1 group I member 2 (Homo sapiens) (UniProt O75469); assay: Human pregnane X receptor (PXR) small molecule agonists, qHTS assay (AID 1346982); also: nearly all actives have a fitted effect of over 35% in size; also: potency is read from the fitted curve at half-maximal effect
In short: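 Tox21 qHTS; PXR-Luc HepG2; compounds pinned from DMSO; 24 hr, 37 C; ONE-Glo luciferase detection, 30 min room temperature.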

[6] = target: Cytochrome P450 2D6 (Homo sapiens) (UniProt P10635); assay: Cytochrome P450 Family 2 Subfamily D Member 6 (CYP2D6) small molecule antagonists: luciferase reporter qHTS assay (AID 1671196); also: nearly all actives have a fitted effect of over 50% in size; also: potency is read from the fitted curve at half-maximal effect; as to activity change, negative = inhibition: series mostly up to about 120 µM
In short: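 Room-temperature luminescent CYP2D6 activity assay: compound preincubated 10 min with enzyme–substrate mix, NADPH-initiated reaction 1 h, detection reagent 20 min before reading.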

[7] = target: Cytochrome P450 2C19 (Homo sapiens) (UniProt P33261); assay: Cytochrome P450 Family 2 Subfamily C Member 19 (CYP2C19) small molecule antagonists: luciferase reporter qHTS assay (AID 1671197); also: nearly all actives have a fitted effect of over 65% in size; also: potency is read from the fitted curve at half-maximal effect; as to activity change, negative = inhibition: series mostly up to about 120 µM
In short: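 Quantitative high-throughput screen of the Tox21 library using CYP2C19 with proluciferin substrate. Reaction: NADPH regeneration, 37C, 1 h, after 10 min compound preincubation at room temperature. Readout: luminescence.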

[8] = target: Nuclear receptor subfamily 1 group I member 2 (Rattus norvegicus) (UniProt Q9R1A7); assay: Rat pregnane X receptor (rPXR) activation by small molecules, qHTS assay (AID 1346983); settings: rPXR luciferase reporter cells, One-Glo luminescence, 24 h; max activation: active compounds read high; also: nearly all actives have a fitted effect of over 20% in size
In short: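 Luminescent readout (One-Glo luciferase, 30 min room temperature) followed 24 hr compound treatment at 37 C of rPXR cells plated 2,000 per well and preincubated 5hr; qHTS format with compounds delivered in DMSO.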

[9] = target: Nuclear receptor subfamily 1 group I member 2 (Homo sapiens) (UniProt O75469); assay: CYP3A4 induction through human pregnane X receptor (PXR) by small molecules, qHTS assay (AID 1346984); also: nearly all actives have a fitted effect of over 40% in size
In short: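 Cells (DPX-2; HepG2 with PXR element plus CYP3A4-promoter luciferase) settled 5hr, then were treated 24hr at 37C. A 3hr, 3uM-final Luciferin-IPA step preceded luminescence measurement with One-Glo.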

[10] = target: Nuclear receptor subfamily 1 group I member 2 (Homo sapiens) (UniProt O75469); assay: Human pregnane X receptor (PXR) activation by small molecules, qHTS assay (AID 1346985); also: nearly all actives have a fitted effect of over 40% in size
In short: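 DPX-2 cells (HepG2 co-transfected with a PXR response element and a CYP3A4-promoter luciferase construct) were seeded at 2,000 per well, rested 5 hr at 37C, then exposed to DMSO-dissolved compounds for 24 hr. Activation was read as luciferase luminescence.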
% is scaled to controls: 0 for no effect and ±100 for the full control effect.

Sequence of Nuclear receptor subfamily 1 group I member 2 (Homo sapiens) (O75469 whole entry, looked up): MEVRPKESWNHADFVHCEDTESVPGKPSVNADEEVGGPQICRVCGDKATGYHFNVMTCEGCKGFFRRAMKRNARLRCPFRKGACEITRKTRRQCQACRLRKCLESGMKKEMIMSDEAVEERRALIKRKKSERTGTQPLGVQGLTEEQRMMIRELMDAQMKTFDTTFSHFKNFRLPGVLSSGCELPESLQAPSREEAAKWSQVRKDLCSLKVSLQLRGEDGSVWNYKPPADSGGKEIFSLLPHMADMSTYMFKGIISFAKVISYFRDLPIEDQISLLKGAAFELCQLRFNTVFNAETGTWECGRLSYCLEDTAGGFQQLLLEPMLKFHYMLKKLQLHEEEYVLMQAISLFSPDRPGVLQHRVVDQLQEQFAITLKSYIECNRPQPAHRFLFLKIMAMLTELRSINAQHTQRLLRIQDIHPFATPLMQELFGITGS
Sequence of Cytochrome P450 2D6 (Homo sapiens) (P10635 whole entry, looked up): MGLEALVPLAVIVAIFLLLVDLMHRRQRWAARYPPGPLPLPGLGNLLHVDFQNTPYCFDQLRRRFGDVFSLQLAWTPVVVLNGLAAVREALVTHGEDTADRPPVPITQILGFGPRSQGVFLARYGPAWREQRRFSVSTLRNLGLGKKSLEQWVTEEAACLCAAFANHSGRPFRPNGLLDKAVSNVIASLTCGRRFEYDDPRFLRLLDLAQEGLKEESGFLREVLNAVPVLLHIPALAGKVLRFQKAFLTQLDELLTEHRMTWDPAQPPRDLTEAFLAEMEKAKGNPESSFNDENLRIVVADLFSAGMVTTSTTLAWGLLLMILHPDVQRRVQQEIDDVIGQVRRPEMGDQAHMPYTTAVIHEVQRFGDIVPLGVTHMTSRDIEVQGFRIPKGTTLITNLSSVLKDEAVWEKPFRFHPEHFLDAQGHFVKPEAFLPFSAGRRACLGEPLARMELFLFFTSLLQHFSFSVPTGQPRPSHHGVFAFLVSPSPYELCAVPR
Sequence of Nuclear receptor subfamily 1 group I member 2 (Rattus norvegicus) (Q9R1A7 whole entry, looked up): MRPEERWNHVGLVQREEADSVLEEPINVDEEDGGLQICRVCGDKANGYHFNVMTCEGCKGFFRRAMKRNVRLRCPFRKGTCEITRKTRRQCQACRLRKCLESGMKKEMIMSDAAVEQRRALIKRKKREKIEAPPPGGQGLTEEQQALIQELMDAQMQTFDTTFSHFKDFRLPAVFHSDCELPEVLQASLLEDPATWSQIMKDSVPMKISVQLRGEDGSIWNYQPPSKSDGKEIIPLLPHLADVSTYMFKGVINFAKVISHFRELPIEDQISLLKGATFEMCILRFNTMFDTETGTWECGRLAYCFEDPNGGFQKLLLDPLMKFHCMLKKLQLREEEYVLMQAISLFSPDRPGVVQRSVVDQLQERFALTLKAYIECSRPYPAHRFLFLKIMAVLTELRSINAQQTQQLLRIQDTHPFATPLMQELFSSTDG
Sequence of Cytochrome P450 2C19 (Homo sapiens) (P33261 whole entry, looked up): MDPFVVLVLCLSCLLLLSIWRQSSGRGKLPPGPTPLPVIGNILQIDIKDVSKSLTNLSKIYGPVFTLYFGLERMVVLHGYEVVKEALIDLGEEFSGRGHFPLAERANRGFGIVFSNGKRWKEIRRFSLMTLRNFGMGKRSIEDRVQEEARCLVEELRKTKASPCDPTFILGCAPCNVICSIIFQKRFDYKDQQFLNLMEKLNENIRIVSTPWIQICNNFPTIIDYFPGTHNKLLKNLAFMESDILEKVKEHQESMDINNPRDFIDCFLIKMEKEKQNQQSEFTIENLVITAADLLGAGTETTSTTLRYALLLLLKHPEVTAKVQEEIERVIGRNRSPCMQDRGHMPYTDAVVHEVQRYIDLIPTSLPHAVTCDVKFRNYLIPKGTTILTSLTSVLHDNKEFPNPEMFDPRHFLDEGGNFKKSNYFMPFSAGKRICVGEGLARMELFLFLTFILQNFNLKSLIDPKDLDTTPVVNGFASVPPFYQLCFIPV

CC(C)CC(O)CC(C)C
inactive: Potency [1] | Potency [2] | outcome [3] | Potency [4] | Potency [5] | Potency [6] | Potency [7]

CSSc1ccoc1C
inactive: Potency [1] | Potency [2] | outcome [3] | Potency [4] | Potency [6] | Potency [7]

CCCCCCCC/C=C/C(=O)O
inactive: Potency [1] | Potency [2] | outcome [3] | Potency [4] | Potency [5] | Potency [6] | Potency [7]

CCCCCCC(O)CCCCCCCCCCC(=O)OC (centres undefined)
inactive: Potency [1] | Potency [2] | outcome [3] | Potency [4] | Potency [5] | Potency [6] | Potency [7]

CCC1CCC(CCC(=O)O)C1 (centres undefined)
inactive: Potency [1] | Potency [2] | outcome [3] | Potency [4] | Potency [6]
active: Potency [7] 40.8 µM

CCCCCCCCCCCCCOC(=O)CCSCCC(=O)OCCCCCCCCCCCCC
active: Potency [7] 10.6 µM
inactive: caspase activation [1] 0.0624% [at 19 µM] | activity change, negative = cytotoxicity [2] 0.0364% [at 19 µM] | caspase-3/7 activation [3] 0.789% [at 19 µM] | activity change, negative = cytotoxicity [4] 6.29% [at 19 µM] | activation [5] 3.58% [at 19 µM] | activity change, negative = inhibition [6] -6.54% [at 23.6 µM]

COc1ccc2nc(S(=O)Cc3ncc(C)c(OC)c3C)[nH]c2c1 (centres undefined)
inactive: Potency [1] | outcome [3] | Potency [4]
active: Potency [2] 67.8 µM | Potency [5] 53.8 µM and 26.6 µM | Potency [6] 5.57 µM and 17.4 µM | Potency [7] 5.57 µM and 11 µM

CC1CCCC(=O)C1=O (centres undefined)
inactive: Potency [1] | Potency [2] | outcome [3] | Potency [4] | Potency [5] | Potency [6] | Potency [7]

CCCCCCC(CO)CCCC (centres undefined)
inactive: Potency [1] | Potency [2] | outcome [3] | Potency [5] | Potency [6] | Potency [7]

BrC(Br)C(Br)Br
inactive: Potency [1] | Potency [2] | outcome [3] | Potency [5] | Potency [6]

CNc1c2c(nn1C)CCCC2
inactive: Potency [1] | Potency [2] | outcome [3] | Potency [5] | max activation [8] -2.75% | Potency [9] | Potency [10] | Potency [6] | Potency [7]

COC(=O)c1sccc1S(N)(=O)=O
active: Potency [7] 79.6 µM
inactive: Potency [1] | Potency [2] | outcome [3] | Potency [5]

Cc1cccc2sc(N)nc12
inactive: Potency [1] | Potency [2] | outcome [3]
active: Potency [5] 55.1 µM | Potency [7] 22.7 µM

COc1cc(NS(=O)(=O)c2ccc(N)cc2)nc(C)n1
inactive: Potency [1] | Potency [2] | outcome [3] | Potency [5] | Potency [6] | Potency [7]

C[C@@H]1[C@H](O)[C@@H](C)/C=C/C=C\C=C\C=C\C=C\C=C\C=C\[C@H](O[C@@H]2O[C@H](C)[C@@H](O)[C@H](N)[C@@H]2O)C[C@@H]2O[C@](O)(C[C@@H](O)C[C@@H](O)[C@H](O)CC[C@@H](O)C[C@@H](O)CC(=O)O[C@H]1C)C[C@H](O)[C@H]2C(=O)O (stereo in doubt)
inactive: Potency [1] | outcome [3] | max activation [8] 1.92% | Potency [9] | Potency [10] | Potency [6] | Potency [7]
active: Potency [2] 61.1 µM

CC1=CC[C@@]23C[C@@H]1C(C)(C)[C@@H]2CC[C@H]3C
inactive: Potency [1] | Potency [2] | outcome [3] | Potency [5] | Potency [6]

CC(C)C(O)C(C)(C)CO (centres undefined)
active: Potency [6] 32.7 µM | Potency [7] 41.2 µM
inactive: Potency [1] | Potency [2] | outcome [3] | Potency [5]

CCOC(=O)c1ccc(NC(=O)CN2CCCCC2)cc1
active: Potency [5] 23.7 µM | Potency [6] 17.4 µM
inactive: Potency [1] | Potency [2] | outcome [3] | Potency [7]

O=C(O)/C=C/c1ccc(O)c(O)c1
inactive: Potency [1] | Potency [2] | outcome [3] | Potency [5] | Potency [6]

O=c1[nH]c2cc(C(F)(F)F)c(N3CCOCC3)cc2n(CP(=O)(O)O)c1=O
inactive: Potency [1] | Potency [2] | outcome [3] | Potency [5] | max activation [8] -2.81% | Potency [9] | Potency [10] | Potency [6] | Potency [7]

Cc1cccc(C)c1NC(=O)c1cc(S(N)(=O)=O)c(Cl)cc1O
inactive: Potency [1] | Potency [2] | outcome [3] | Potency [5] | Potency [6] | Potency [7]

CC1=C2[C@@H]([C@H](C)CC[C@H]2/C=C(\C)C(=O)O)[C@H](O)C1
inactive: Potency [1] | Potency [2] | outcome [3] | Potency [5] | Potency [7]

O=C(O)c1ccc(O)cc1O
inactive: Potency [1] | Potency [2] | outcome [3] | Potency [5] | Potency [6]

C[C@H](CS)C(=O)N1CCC[C@H]1C(=O)O
active: Potency [7] 21.9 µM
inactive: Potency [1] | Potency [2] | outcome [3] | max activation [8] 0.201%

COc1cc(NCc2ccc3nc(N)nc(N)c3c2C)cc(OC)c1OC
inactive: Potency [1] | outcome [3] | Potency [5] | max activation [8] -10.1% | Potency [9] | Potency [10]
active: Potency [2] 26.6 µM | Potency [6] 13.8 µM | Potency [7] 9.77 µM

CN=C(N)NC(=O)Nc1c(C)cccc1C
inactive: Potency [1] | Potency [2] | outcome [3] | Potency [5] | Potency [6]
